Assay results reported in PubChem BioAssay.

Assay: small molecules captured by biotinylated probe aFGF10 – biochemical, small-molecule microarray, fluorescence 635/667, stem cell growth factor project, primary screen (AID 1071);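 further: score merges 667 nm spot intensity and signal to noise from triplicate slides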
Conditions: higher = more signal

Row | Compound | composite z-score
1 | COc1cc2c(cc1OC)CN(C(=O)[C@@H]1[C@H]3C(=O)O[C@H](c4ccccc4)[C@H](c4ccccc4)N3[C@H](c3ccc(OCCO)cc3)[C@@]13C(=O)Nc1ccc(C#CC4(O)CCCCCC4)cc13)CC2 | 1.15
2 | C=C(/C(=C/C[C@H](OC(C)=O)c1cccc(OCCO)c1)c1cnc2ccccc2c1)C(C)C | 0.459
3 | OCCCC1=CC(c2ccc(CN3CCCC3)cc2)N(Cc2sc3ccccc3c2Cl)CC1 (stereo not given) | 0.828
4 | CCOC(=O)C[C@H]1[C@H](OC(=O)c2ccccc2-c2ccccc2)[C@@H](NC(=O)C2CCCCC2)c2cc(OCCCO)ccc2N1C(=O)Cc1ccc(OC)cc1 | 0.253
5 | CN1C(=O)C2C=CC(C(O)c3cccc4ccccc34)N(N3CCCCC3)C2C1=O (stereo not given) | 0.691
6 | CC1=C([C@H](O)CCc2ccccc2)[C@H](CO)[C@@H]2C(=O)N(C)C(=O)[C@@H]2C1 | 0.0805
7 | O=C1O[C@@H](c2ccccc2)[C@@H](c2ccccc2)N2[C@@H](c3ccc(OCCO)cc3)[C@]3(C(=O)Nc4ccccc43)[C@@H](C(=O)O)[C@H]12 | 1.02
8 | C=C(/C(=C/C[C@@H](OC(C)=O)c1cccc(OCCO)c1)c1cc(C(=O)OC)ccc1OC)C(C)C | 0.451
9 | CCOC(=O)C[C@H]1[C@H](OC(=O)c2cc3ccccc3oc2=O)[C@@H](NC(=O)c2ccc(-c3ccccc3)cc2)c2cc(OCCCO)ccc2N1C(=O)c1ccc2ccccc2n1 | 0.684
10 | CC[C@H]1C2=C3C(CC[C@H]4C(OCc5ccc(F)cc5C(F)(F)F)OC[C@](C)([C@@H]34)N(C(=O)OC(C)(C)C)C2)C(COC)C1COC (stereo not given in full) | 0.0921
11 | C=CCOC(=O)[C@H]1[C@@H]2C(=O)O[C@@H](c3ccccc3)[C@@H](c3ccccc3)N2[C@@H](c2ccc(OCCOC(=O)[C@H]3C[C@H]4C(=O)N[C@@H](CCCCNC(C)=O)C(=O)N4[C@H]3c3ccc(O)cc3)cc2)[C@]12C(=O)Nc1ccccc12 | 0.0817
12 | [N-]=[N+]=Nc1ccccc1[C@@H]1OC(c2ccc(OCCCO)cc2)=N[C@]1(Cc1ccccc1)C(=O)NCC(O)CO (stereo not given in full) | 0.881
13 | COc1ccc(C(O)C2C=CC3C(=O)N(c4ccccc4)C(=O)C3N2Nc2ccc([N+](=O)[O-])cc2)cc1 (stereo not given) | 0.935
14 | O=C1OCC=C[C@H]2OC34C=CCN(Cn5nnc6ccccc65)C(=O)[C@H]3N(CCCO)C(=O)[C@@H]4[C@@H]12 (stereo not given in full) | 0.0131
15 | CCC[C@@H]1C[C@@]1(CCC)[C@@H](NC(=O)OCc1ccccc1)c1ccc(-c2ccccc2)cc1 | -0.68
16 | CC(C)(C)OC(=O)CC[C@@]1(C(=O)NCc2ccccc2)N=C(c2ccc(OCCCO)cc2)O[C@@H]1c1ccccc1N=[N+]=[N-] | 0.885
17 | COCCCNC(=O)[C@]1(CCS(=O)(=O)c2ccccc2)N=C(c2ccc(OCCCO)cc2)O[C@@H]1c1ccccc1CN=[N+]=[N-] | 0.948
18 | C=C(COC)/C(=C/C[C@H](OC(=O)c1ccncc1)c1ccccc1OCCO)c1cnc2ccccc2c1 | 1.18

Row | Compound | composite z-score
19 | O=C(NCC(F)(F)F)[C@@H]1c2ccccc2C(=O)N(Cc2cc(F)cc(C(F)(F)F)c2)[C@H]1c1ccc(CO)cc1 | -0.762
20 | Cc1ccccc1C(O)C1C=CC2C(=O)N(C)C(=O)C2N1N(c1ccccc1)c1ccccc1 (stereo not given) | 0.113
21 | COCCOC(=O)N1C(=O)[C@@]2(c3cc(C#CC4=CCCCC4)ccc31)[C@H](C(N)=O)[C@H]1C(=O)O[C@H](c3ccccc3)[C@H](c3ccccc3)N1[C@@H]2c1ccccc1OCCO | 0.999
22 | C[N+](C)(C)CCCCCCNC(=O)[C@H]1C[C@H]2C(=O)NCC(=O)N2[C@H]1c1ccc(O)cc1 | 0.776
23 | O=C1OCC=C[C@H]2OC34C=CCN(Cc5ccccc5)C(=O)[C@H]3N(CCCCCCO)C(=O)[C@@H]4[C@@H]12 (stereo not given in full) | -0.0166
24 | COc1ccc(-c2nc(-c3ccccc3)c3c(c2C)CO[Si]3(C(C)C)C(C)C)cn1 | 0.296
25 | COCCOC(=O)N1C(=O)[C@@]2(c3cc(C#CC4(O)CCCCCC4)ccc31)[C@H](c1ccc(O)cc1)N1[C@H](c3ccccc3)[C@H](c3ccccc3)OC(=O)[C@H]1[C@@H]2C(=O)NC[C@H](O)c1ccccc1 | 0.666
26 | [N-]=[N+]=NCc1ccccc1C[C@@]1(C(=O)NCc2ccccc2)N=C(c2ccc(OCCCO)cc2)O[C@@H]1c1ccccc1N=[N+]=[N-] | 0.629
27 | [N-]=[N+]=NCc1ccccc1C[C@@]1(C(=O)N2CCOCC2)N=C(c2ccc(OCCCO)cc2)O[C@@H]1c1ccccc1 | 1
28 | COc1ccc(NC(=O)O[C@H]2[C@H](OC(=O)Nc3ccccc3)[C@H](OC(=O)Nc3ccccc3)[C@@H](OC)O[C@@H]2CO)cc1 | 1.19
29 | COCCOC(=O)N1C(=O)[C@@]2(c3ccccc31)[C@H](C(=O)N1CCN(c3ncccn3)CC1)[C@H]1C(=O)O[C@H](c3ccccc3)[C@H](c3ccccc3)N1[C@@H]2c1ccc(O)cc1 | 0.879
30 | CCCCO[C@H]1C[C@H]2C(I)=C[C@@H]1C(=O)[C@]21CO1 | 0.0657
31 | COc1ccc(CN(C2=CC[C@@]3(C(N)=O)C(=O)C(Cl)=C(Cl)C(=O)[C@@]3(C#N)C2)S(=O)(=O)c2ccc(Br)cc2)cc1 | 0.497
32 | CCCCN1CC=CC23O[C@@H]4/C=C\CCC(C)OC(=O)C4[C@H]2C(=O)N(C(CO)C(C)C)[C@@H]3C1=O (stereo not given in full) | 0.291
33 | [N-]=[N+]=NCc1ccccc1C[C@]1(C(N)=O)N=C(c2ccc(OCCCO)cc2)O[C@H]1c1ccccc1 | 0.726
34 | C=CCNC(=O)[C@H]1[C@@H]2C(=O)O[C@@H](c3ccccc3)[C@@H](c3ccccc3)N2[C@@H](c2ccc(O)cc2)[C@]12C(=O)Nc1ccc(C#CC3(O)CCCCCC3)cc12 | 0.254
35 | NCCCCCNC(=O)[C@@H]1C[C@@H]2C(=O)NCC(=O)N2[C@@H]1c1cccc(OCCO)c1 | 0.773
